Source: PubChem
D3 ag = activates the human D3 dopamine receptor. 410,000 tested, 0.58% active. max activation, %. D3R DiscoveRx beta-arrestin cells, luminescence, 90 min. P35462; in the data active = max activation above about 30%; note: 0% is about no effect
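Agonist-mode cell screen: cells plated at 1500/well and incubated overnight at 37 °C, then exposed to library compounds for 90 min at 37 °C. Detection reagent was added for 30–60 min at room temperature, and luminescence was read.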
D1 antagonist = blocks dopamine activation of the human D1 receptor. activity change, negative = inhibition, % at 10 µM. P21728. 360,000 tested, 3.2% active. HEK293 TREx D1 cells, calcium flux, dopamine EC80; stronger effect = lower value. AID 504652; in the data active = activity change below about -30%; note: % is set by controls: 0 for no effect and ±100 for the full control effect
Target sequence (P21728 whole entry, looked up): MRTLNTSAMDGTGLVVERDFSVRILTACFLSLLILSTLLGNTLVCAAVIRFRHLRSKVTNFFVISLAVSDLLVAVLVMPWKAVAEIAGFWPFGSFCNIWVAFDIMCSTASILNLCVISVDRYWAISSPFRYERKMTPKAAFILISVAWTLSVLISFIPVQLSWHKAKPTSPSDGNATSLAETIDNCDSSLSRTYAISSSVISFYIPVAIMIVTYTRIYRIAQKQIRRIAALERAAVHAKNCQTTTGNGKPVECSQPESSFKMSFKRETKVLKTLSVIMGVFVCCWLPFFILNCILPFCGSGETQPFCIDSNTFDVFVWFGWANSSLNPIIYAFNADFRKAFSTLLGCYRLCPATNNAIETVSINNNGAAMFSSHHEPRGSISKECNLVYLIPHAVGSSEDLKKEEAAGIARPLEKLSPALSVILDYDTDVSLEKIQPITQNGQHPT
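After overnight tetracycline induction at 30 C, force-coupled D1 HEK293 cells took up a no-wash calcium dye at room temperature. Compounds were added and monitored 180 s, and the response to EC80 dopamine was then recorded.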
DRD3 antagonist = blocks the human D3 dopamine receptor; D3R cells, DiscoveRx beta-arrestin luminescence, antagonist mode; stronger effect = lower value; 360,000 tested, 2.5% active; max response, negative = inhibition, %; AID 652054; in the data active = max response below about -50%; inconclusive = no clear call, values can overlap the other calls; note: % is set by controls: 0 for no effect and ±100 for the full control effect
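Cells expressing the human receptor were seeded at 1500 cells/well, incubated overnight at 37 degrees C in 5% CO2, then exposed to library compounds with dopamine controls for 90 minutes at 37 degrees C before luminescent detection.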
Chronic BCR inh = blocks chronic active B-cell receptor signaling; ABC-DLBCL IkBa-CBG/CBR reporter, luminescence ratio, 4 h; 340,000 tested, 0.05% active; Potency, µM (series often up to 46.1 µM), inactives show top-dose activity change, negative = inhibition, hits mostly inhibitors; AID 493014; active = well fitted inhibition curve with a large enough effect in the signal ratio, with a control signal flat, not every such curve was filed as active; inconclusive = small, poorly fitted or top-dose-only effect, or effect the other way, or a change in a side signal; the % refers to the signal ratio;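 note: potency is the fitted concentration of half-maximal effect; plate controls were basal doxycycline-induced cells for no effect and cells given 10 µM MG132 for full effect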
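Doxycycline induced both beetle luciferases in TMD8 lymphoma cells; IKK-driven degradation limits the IkappaBalpha-fused green signal, while red luminescence normalises for cell number and nonspecific effects. Compounds tested up to 46 uM, 4 hrs.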
D1 ag = human D1 receptor agonism | P21728 | HEK293 T-REx D1 cells, calcium flux, agonist mode | activation, % at 2 µM | 360,000 tested, 1% active; in the data active = activation above about 30%; note: 0% is about no effect
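Agonism was scored from calcium flux recorded over 180 s (1 read/s) after pintool compound addition, following a 10-cycle baseline. Cells were inducible force-coupled HEK293 TREx D1, plated overnight at 30 C and loaded with no-wash calcium dye.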
D1 PAM = potentiators of human D1 dopamine receptor; potentiation, % at 10 µM; 360,000 tested, 0.036% active; AID 504651; HEK293 TREx D1 cells, calcium flux, dopamine EC20 potentiation; in the data active = potentiation above about 30%; note: 0% is about no effect
Numbers without * were called inactive; u = inconclusive; x = no result given; ! = not active in a repeat. Sampled rows, rich in hits. Any-hit rate of the full collection: about 6%.

SMILES	D3 ag	D1 antagonist	DRD3 antagonist	Chronic BCR inh	D1 ag	D1 PAM
CSCCNC(=O)c1ccc(OC2CCN(CCc3ccccc3)CC2)cc1	-17	-6	-79*	-9%	5	-5
O=C(Nc1ccccc1)c1nnn(Cc2ccccc2)c1NC(=O)C(F)(F)F	-2	8	-23	u	4	-1
CCOC(=O)CC(=O)CSc1nc(-c2cccnc2)cc(C)c1C#N	6	-7	31	7%	3	5
CSCCC(NC(=O)c1ccccc1)C(=O)NC1CCCC1 (stereo unspecified)	12	-1	4	3%	2	-3
Nc1cc(C(F)(F)F)ccc1S(=O)(=O)Nc1cccc2c1NCCC2	x	1	x	x	11	0
COc1cc(C(C)=O)ccc1OCCN1CCC(Cc2ccccc2)CC1	-22	x	-77*	u	6	-11
O=C(CS(=O)CC(=O)N(CC(=O)NC1CCCC1)c1ccccc1F)Nc1ccc(F)cc1 (stereo unspecified)	4	-35*	5	-7%	0	1
Cc1ccc(Nc2nc(NCCO)c3ccccc3n2)cc1C	10	-38*	5	9%	13	-11
CC(=O)NC(c1cccc([N+](=O)[O-])c1)c1c(OC(C)=O)ccc2ccccc12 (stereo unspecified)	-7	x	-68*	x	x	x
Cc1ccccc1CNC(=O)Cn1c(=O)c2cccn2c2cccnc21	1	0	x	x	0	4
NC(=O)OC[C@@H]1[C@H](NC(=O)/C(=N\OCC(=O)O)c2csc(N)n2)C(=O)N1S(=O)(=O)O	1	x	x	x	x	x
O=C1NC[C@H](CCCCN2CCN(CCC3CCCCC3)C(=O)C2=O)N(CCc2ccccc2)C1=O	4	x	3	x	x	x
CC(=O)C(N=Nc1ccccc1)(Sc1nnc(-c2ccccc2)n1-c1ccccc1)C(=O)Nc1ccccc1 (stereo unspecified)	3	-5	3	4%	5	1
CCOC(=O)c1sc(NC(=O)Nc2ccc(Cl)cc2)nc1C	3	-44*	56	u	20	-11
Cc1c(C2(O)CCCCC2)[nH]c2cc(C(F)(F)F)ccc12	-15	x	-11	1%	x	x
Cc1nnc(SCC(=O)NC2CCCc3c2cnn3-c2ccccc2F)o1 (stereo unspecified)	3	-39*	1	-2%	1	-1
O=c1c2cc(Br)ccc2nc(-c2cccc(C(F)(F)F)c2)n1O	8	3	u	-1%	62*	4
OCCC1CN(Cc2ccc(Oc3ncccn3)cc2)CCN1Cc1ccc(F)c(F)c1 (stereo unspecified)	-18	-2	-72*	3%	1	-5
Cc1ccc(N2C(=O)CSC23C(=O)N(CC(=O)Nc2ccccc2F)c2ccccc23)cc1C (stereo unspecified)	0	-32*	x	x	9	-4
COC(=O)c1ccc(NS(=O)(=O)c2ccccc2)o1	2	-33*	8	-8%	5	-6
CC(C)CC(=O)NC(NC(=S)Nc1ccccc1)C(Cl)(Cl)Cl (stereo unspecified)	-5	-17	-26	3%	13	-2
COC(/C(=N/O)c1ccc(Cl)cc1)c1ccccc1 (stereo unspecified)	-12	-38*	-3	8%	8	-2
Cn1cnc([N+](=O)[O-])c1S(=O)(=O)Oc1ccc(Cl)cc1	-13	x	-89*	x	x	x
CSCCC(NC(=O)c1ccccc1)C(=O)NC1CC1 (stereo unspecified)	34*	6	10	-28%	2	19
Cc1ccc(-c2nc3ncccc3o2)cc1NC(=O)c1ccc(-c2ccc(Cl)cc2)o1	1	22	x	x	0	2
SMILES	D3 ag	D1 antagonist	DRD3 antagonist	Chronic BCR inh	D1 ag	D1 PAM
Cc1ccc(S(=O)(=O)CCC(=O)OCC(=O)c2c[nH]c3ccccc23)cc1	33*	1	-13	u	0	-2
Cc1ccc(C2=NN(C(=O)CN3C(=O)c4ccccc4S3(=O)=O)C(c3ccco3)C2)cc1 (stereo unspecified)	-1	-76*	-5	1%	1	-6
COC(=O)c1cc(CNC(=O)c2ccc(S(=O)(=O)N(C)c3ccccc3)cc2)ccc1OC	1	-68*	49	-6%	1	-21
CCC(=O)c1ccc(OCC(O)CN2CCc3ccccc3C2)cc1 (stereo unspecified)	1	-8	-75*	-4%	1	-7
CCCNC(=O)CSc1nc2[nH]ncc2c(=O)[nH]1	-1	-1	0	-4%	2	4
CCc1ccc(NC(=S)NC2CC3CCCC(C2)N3Cc2cccs2)cc1 (stereo unspecified)	-42	-81*	-70*	1%	4	-11
C[C@H]1CN([C@@H](C)CO)C(=O)CCCn2nncc2CO[C@H]1CN(C)S(=O)(=O)c1ccc2c(c1)OCCCO2	4	x	39	x	x	x
O=C(OCC(=O)C12CC3CC(CC(C3)C1)C2)c1ccc(O)cc1O	-14	-1	-11	u	93*	43*
c1ccc2c(c1)nc(N1CCCCCC1)c1ccccc12	-7	15	-6	7%	2	12
CCOc1ccc(NC(=O)CC)cc1	x	-20	x	4%	4	-3
CCN1CCN(C(C(=O)NC2CCCCC2)c2cc3ccccc3o2)CC1 (stereo unspecified)	-9	x	-8	x	x	x
C[C@H]1CCC[C@]2(O[C@H](CCO)C[C@H](O)[C@H]2O)O1	37*	x	11	x	x	x
O=C(Nc1ccccc1)N1CCC(n2c(=O)[nH]c3ccccc32)CC1	1	-9	-7	-1%	1	-3
Cc1c(C(=O)c2ccccc2)c2ccccn2c1CCc1ccccn1	5	0	4	u	1	4
COc1cc(C(=O)NCC(c2ccccc2)N(C)C)ccc1OCc1c(C)noc1C (stereo unspecified)	-26	3	-100*	-7%	-1	2
N#CCC(=O)Nc1ccc(C(=O)NNC(=O)CCN2CCN(c3ccccc3)CC2)cc1	0	13	-83*	-1%	4	3
C=CCn1cc(/C=N/NC(=O)COc2cccc3cccnc23)c2ccccc21	4	-1	8	-6%	1	1
COc1ccc2ccccc2c1/C=N/NC(=S)NCCN1CCOCC1	-4	1	-11	20µM*	1	2
CC(C)(C)c1ccc(C(=O)CC(Sc2ccc(Cl)cc2)C(=O)O)cc1 (stereo unspecified)	-17	4	-64*	u	0	0
CCOC(=O)c1ccc(NC(=O)CSc2nc(-c3cccs3)cc(C(F)(F)F)c2C#N)cc1	9	-8	x	x	50*	-1
